In PubChem BioAssay (NCI) one finds growth data, which are given here for 16 molecules.

About 83,000 compounds went through this panel and 20% of them were active in at least one assay; those are over-represented in the sample as a whole.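 Step 1: grow cells in 96-well plates. Step 2: add test compound at a single concentration. Step 3: incubate 48 h. Step 4: record percent growth.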 A number with no mark means an inactive call. Active and inactive are the calls of the source. How the source made its calls: active means growth percent below 10; inactive means the rest.

Holding throughout (assay): NCI-60 one-dose screen, 48 h (100 = growth as untreated, 0 = no growth, -100 = all killed)
For one assay, the system named is SK-MEL-2 melanoma. The following applies: 10 µM.
Another assay concerns EKVX NSCLC. The following applies: 10 µM.
For another assay, the system named is SN12C renal. Particulars: 10 µM.
The test system of another assay is TK-10 renal. The following applies: 10 µM unless noted.
The next assay deals with ACHN renal. Particulars: 10 µM.
The next assay relates to CAKI-1 renal. Particulars: 10 µM.
Another assay deals with A498 renal. The following applies: 10 µM.
In another assay the test system is CCRF-CEM leukemia. The following applies: 10 µM.
A further assay has as its system MOLT-4 leukemia. Particulars: 10 µM.
A further assay deals with UO-31 renal. The following applies: 10 µM.

Turning to `CS(=O)CC1=NC(=N)N=C1CS(C)=O` (stereo not drawn), the growth in the assay with SK-MEL-2 melanoma is 115%; with EKVX NSCLC, 98.7%; in the assay with SN12C renal it was 101%; in the assay on TK-10 renal, 101%; in the assay on ACHN renal, 107%; with CAKI-1 renal, 92.9%. The growth was 104% in the assay on A498 renal, 108% in the assay with CCRF-CEM leukemia and 107% in the assay on MOLT-4 leukemia.
Take `CC1(O)OC(COc2ccc(Cl)cc2)COC1O` (stereo not drawn): the growth is 126% in the assay with SK-MEL-2 melanoma; 94.7% with EKVX NSCLC; 101% with SN12C renal; 108% with TK-10 renal; 103% in the assay with ACHN renal; 90.1% in the assay with CAKI-1 renal. Also, the growth in the assay on A498 renal is 100%; in the assay with CCRF-CEM leukemia, 98.7%; with MOLT-4 leukemia, 60.9%.
As for `Clc1ccc(-c2n[nH]c3c2Cc2ccccc2-3)cc1Cl`, the growth in the assay on SK-MEL-2 melanoma was 99.6%; in the assay on EKVX NSCLC, 86.3%; in the assay with SN12C renal it was 94.1%; with UO-31 renal, 72.4%; in the assay on TK-10 renal, 101%; in the assay with ACHN renal, 100%. Moreover, the growth is 110% in the assay on A498 renal, 89.2% in the assay on CCRF-CEM leukemia and 91.4% with MOLT-4 leukemia.
For the molecule `COC(=O)c1ccc(C(C)C)cc1`, the growth with SK-MEL-2 melanoma is 116%; in the assay with EKVX NSCLC it was 92.3%; in the assay on SN12C renal it was 99.1%; in the assay on UO-31 renal, 97.4%; in the assay with ACHN renal, 101%; in the assay with CAKI-1 renal it was 96.8%. In addition, the growth with A498 renal is 129%; in the assay on CCRF-CEM leukemia it was 83.9%; in the assay with MOLT-4 leukemia, 101%.
On to `O=[N+]([O-])c1ccc(N=Nc2ccc(O)c3ccccc23)cc1`, for which the growth in the assay with SK-MEL-2 melanoma is 43.2%; in the assay with EKVX NSCLC, 60%; with SN12C renal it was 35.3%; in the assay on UO-31 renal it was 24%; in the assay on TK-10 renal, 76.1%; in the assay on ACHN renal it was 47.3%. The results for the growth in the assay with A498 renal and in the assay on MOLT-4 leukemia were 71.8% and 31.5%, respectively.
Consider `Oc1ccccc1O`, for which the growth was 90.1% with SK-MEL-2 melanoma; 109% with EKVX NSCLC; 83.8% with SN12C renal; 80.8% with TK-10 renal; 92.4% in the assay with ACHN renal; 93.9% in the assay on CAKI-1 renal. Further, the figures for the growth in the assay with A498 renal, with CCRF-CEM leukemia and with MOLT-4 leukemia were 87.9%, 27.1% and 74.4%, respectively.
For the molecule `NC(=S)N/N=C/c1ccc(N)cc1`, the growth is 104% in the assay with SK-MEL-2 melanoma; 101% in the assay with EKVX NSCLC; 108% in the assay with SN12C renal; 91.6% with UO-31 renal; 108% in the assay on ACHN renal; 101% in the assay with CAKI-1 renal. Further, the values for the growth in the assay with A498 renal, in the assay with CCRF-CEM leukemia and with MOLT-4 leukemia were 91.2%, 87.2% and 77.7%, respectively.
On to `CCOC(=O)c1coc(C(=O)OCC)c1C(=O)OCC`, for which the growth in the assay on SK-MEL-2 melanoma is 126%; in the assay on EKVX NSCLC, 100%; in the assay on SN12C renal, 112%; in the assay with UO-31 renal, 96.5%; with TK-10 renal, 118%; with CAKI-1 renal, 102%. Besides, the growth in the assay with A498 renal was 92.2%; in the assay with CCRF-CEM leukemia it was 112%; with MOLT-4 leukemia, 98.6%.
As to `O=C1Cc2ccccc2C(=O)O1`, the growth was 103% with SK-MEL-2 melanoma; 107% in the assay with EKVX NSCLC; 101% in the assay on SN12C renal; 110% in the assay with TK-10 renal; 111% with ACHN renal; 99.9% with CAKI-1 renal. Besides, the growth with A498 renal was 123%; with CCRF-CEM leukemia, 85.8%; with MOLT-4 leukemia, 85.4%.
For the molecule `OCC1OC(OC2C(O)C(CO)OC2(CO)OC2OC(CO)C(O)C(O)C2O)C(O)C(O)C1O` (stereo not drawn), the growth with SK-MEL-2 melanoma was 106%; with EKVX NSCLC, 103%; in the assay with SN12C renal it was 103%; in the assay on TK-10 renal, 106%; with ACHN renal, 113%; in the assay on CAKI-1 renal, 115%. The values for the growth in the assay with A498 renal, with CCRF-CEM leukemia and with MOLT-4 leukemia were 94.6%, 88.6% and 126%, respectively.
Take `OCC(O)C(O)C(O)C(O)/C=N/O` (stereo not drawn): the growth in the assay on SK-MEL-2 melanoma was 107%; in the assay with EKVX NSCLC, 105%; in the assay on SN12C renal it was 106%; with UO-31 renal, 98.4%; in the assay on ACHN renal, 112%; in the assay with CAKI-1 renal, 104%. For the same molecule, the growth is 102% in the assay on A498 renal, 81.6% in the assay on CCRF-CEM leukemia and 82.7% with MOLT-4 leukemia.
Regarding `COCCOC(=O)c1ccc(C(C)C)cc1`, the growth was 96.9% in the assay on SK-MEL-2 melanoma; 100% with EKVX NSCLC; 103% in the assay with SN12C renal; 94.5% in the assay with UO-31 renal; 107% in the assay on ACHN renal; 99.4% with CAKI-1 renal. Also, the growth with A498 renal was 92.8%; with CCRF-CEM leukemia, 90.6%; in the assay on MOLT-4 leukemia, 88.2%.
As to `COc1ccc(C2OC(N)=C(O)C2=O)cc1OC` (stereo not drawn), the growth is 117% in the assay with SK-MEL-2 melanoma; 94.3% in the assay on EKVX NSCLC; 96.1% in the assay with SN12C renal; 104% in the assay on TK-10 renal; 96.9% with ACHN renal; 92.7% in the assay with CAKI-1 renal. For the same molecule, the growth in the assay with A498 renal was 109%; in the assay on CCRF-CEM leukemia, 98.2%; in the assay with MOLT-4 leukemia, 109%.
As for `NC(N)=Nc1cc2ccccc2c2ccccc12`, the growth in the assay with SK-MEL-2 melanoma is 108%; with EKVX NSCLC, 83.9%; with SN12C renal, 80.5%; with UO-31 renal, 57%; with TK-10 renal it was 105%; in the assay on ACHN renal, 72.3%. The growth with A498 renal was 59.3%; with CCRF-CEM leukemia, 40.5%; in the assay with MOLT-4 leukemia, 41.6%.
For `COc1cc(-c2ccc(NC(=O)NC3CC3)c(OC)c2)ccc1NC(=O)NC1CC1`, the growth was 96.3% in the assay on SK-MEL-2 melanoma; 94.6% in the assay with EKVX NSCLC; 91.6% in the assay with SN12C renal; 46.5% with UO-31 renal; 99.6% in the assay with TK-10 renal; 63.8% in the assay on ACHN renal. Besides, the growth with A498 renal is 59.3%; with CCRF-CEM leukemia it was 47.8%; in the assay with MOLT-4 leukemia, 38.1%.
`CCN=c1cc2sc3cc(NCC)c(C)cc3nc-2cc1C`: the growth was 26.5% in the assay with SK-MEL-2 melanoma; -7.52% (active) in the assay on EKVX NSCLC; -83.1% (active) with SN12C renal; 40.5% in the assay with UO-31 renal; 53% with ACHN renal; -56% (active) in the assay on CAKI-1 renal. Besides, the results for the growth in the assay with A498 renal, in the assay on CCRF-CEM leukemia and in the assay with MOLT-4 leukemia were 47.7%, 14% and 8.77% (active), respectively.
